Measurements published in PubChem BioAssay.
The source made the active and inactive calls. Unless noted, no stated cut-off is given here; in the data, active means inhibition above about 80%; inactive means the rest.

Columns and labels:
[1] = LFS_MB_P medulloblastoma growth inhibition, cell-based, chromothripsis tumors, cisplatin or BGB combos (AID 1671449); details: LFS_MB_P medulloblastoma cells;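 further: cells exposed for 96 hours; 0% = vehicle DMSO and 100% = killing by high DMSO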
[2] = HDN33 neuroblastoma growth inhibition, cell-based, chromothripsis tumors, cisplatin or BGB combos (AID 1671450); details: HDN33 neuroblastoma cells, stronger effect = higher value;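 further: cells exposed to compound for four days; 0% = vehicle DMSO and 100% = cell killing by high DMSO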
[3] = ICB984 medulloblastoma cell growth inhibition, synergistic combos for chromothripsis tumors, cisplatin or BGB combos (AID 1671451; call rule not given here;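 further: cells exposed for 96 hours before readout; 0% = vehicle DMSO and 100% = killing by high DMSO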); details: ICB984 medulloblastoma cells, drug combinations, stronger effect = higher value
[4] = LFS_MB_1R medulloblastoma cell growth inhibition, synergistic combos for chromothripsis tumors, cisplatin or BGB combos (AID 1671452); details: LFS_MB_1R medulloblastoma cells, stronger effect = higher value;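 further: cells exposed for 96 hours before readout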
[5] = HTB85 osteosarcoma cell growth inhibition, synergistic combos for chromothripsis tumors, BGB or cisplatin IC20 combos (AID 1671453); details: HTB85 osteosarcoma cells, drug combinations, stronger effect = higher value;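 further: cells exposed for 96 hours before readout; 0% = vehicle DMSO and 100% = high DMSO killing control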
[6] = CRL2098 osteosarcoma cell growth inhibition, synergistic combos for chromothripsis tumors, BGB or cisplatin IC20 combos (AID 1671454); details: CRL2098 osteosarcoma cells, drug combinations, stronger effect = higher value;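 further: cells exposed for 96 h before readout; 0% = vehicle DMSO and 100% = killing by high DMSO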
[7] = HD-MB03 medulloblastoma cell growth inhibition, synergistic combos for chromothripsis tumors, BGB or cisplatin IC20 combos (AID 1671455; in the data active means inhibition above about 83%;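 further: 0% = vehicle DMSO and 100% = high DMSO as cytotoxic control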); details: HD-MB03 medulloblastoma cells, stronger effect = higher value
[8] = UWB1.289 ovarian carcinoma cell growth inhibition, synergistic combos for chromothripsis tumors, BGB or cisplatin combos (AID 1671456); details: UWB1.289 ovarian carcinoma cells, stronger effect = higher value;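 further: cells exposed to compound for four days; 0% = vehicle DMSO and 100% = killing by high DMSO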
[9] = LFS_MB_2R medulloblastoma cell growth inhibition, synergistic combos for chromothripsis tumors, cisplatin combos (AID 1671457); details: LFS_MB_2R medulloblastoma cells, stronger effect = higher value;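 further: cells exposed to compound for four days before readout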
[10] = MDA-MB-436 breast carcinoma cell growth inhibition, synergistic combos for chromothripsis tumors, BGB or cisplatin combos (AID 1671458; call rule not given here;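 further: cells exposed for 96 hours; 0% = vehicle DMSO and 100% = killing by high DMSO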); details: MDA-MB-436 breast carcinoma growth inhibition, drug combinations, stronger effect = higher value
[11] = UWB1.289_BRCA1 ovarian cancer growth, cell-based, BGB or cisplatin combinations (AID 1671459); details: UWB1.289 BRCA1 ovarian carcinoma, drug combinations, stronger effect = higher value
[12] = human astrocyte viability loss, single and combined drugs, cytotoxicity control for chromothriptic childhood tumor combination screen, cell-based, BGB or cisplatin IC20 combos (AID 1671460); details: Human astrocytes, drug combinations, stronger effect = higher value;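 further: cells exposed to compounds for 96 hours before viability readout; 0% = vehicle and 100% = killing control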
[13] = growth inhibition of BT084 medulloblastoma cells, cell-based, ICGC_MB145, cisplatin and BGB IC40 combos (AID 1671461); details: drug combinations, stronger effect = higher value;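 further: cells exposed to drugs for 96 hours; 0% = vehicle DMSO and 100% = high DMSO full killing control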
[14] = growth inhibition of RCMB18 medulloblastoma cells, cell-based, cisplatin and BGB IC40 combos (AID 1671462); details: stronger effect = higher value;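 further: cells exposed to compound for four days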
[15] = growth inhibition of CRL1545 osteosarcoma cells, cell-based, cisplatin and BGB IC20 combos (AID 1671464); details: stronger effect = higher value;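 further: cells exposed to compound for 96 hours before readout; 0% = vehicle DMSO and 100% = high DMSO killing control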
[16] = measured here: combination with BGB IC40, at 0.05 µM
[17] = measured here: with BGB IC20 combination, at 0.5 µM
[18] = measured here: with cisplatin IC20 combination, at 0.5 µM
[19] = measured here: combination with cisplatin, at 0.5 µM
[20] = measured here: combination with cisplatin, at 5 µM

Compound: CC(C)c1ccc(-c2cc(=O)c3ccccc3o2)cc1
- inhibition ([1]; at 0.5 µM, stronger effect = higher value): -1.02% (inactive)
- inhibition ([1]; measured here: combination with BGB IC20, at 0.005 µM): -13.4%
- inhibition ([1]; measured here: combination with BGB IC40, at 0.005 µM): -27.4%
- inhibition [1, 16]: 8.34%
- inhibition ([1]; measured here: combination with cisplatin, at 0.5 µM, stronger effect = higher value): 64.5%
- inhibition ([1]; measured here: combination with cisplatin, at 5 µM, stronger effect = higher value): 60.2%
- inhibition ([2]; BGB combo, at 5 µM): 30.8%
- inhibition ([2]; at 0.5 µM): -12.3% (inactive)
- inhibition ([2]; cisplatin combo, at 5 µM): 30.4%
- inhibition [2, 17]: -6.46%
- inhibition [2, 18]: -22.2%
- inhibition ([2]; single agent, at 5 µM): 42.1%
- inhibition ([3]; BGB IC20 combo, at 0.005 µM): 5.4%
- inhibition ([3]; BGB IC40 combo, at 0.005 µM): -31.5%
- inhibition ([3]; BGB IC40 combo, at 0.05 µM): 14.8%
- inhibition ([3]; at 0.5 µM): -18.8% (inactive)
- inhibition ([3]; cisplatin combo, at 0.05 µM): 11.4%
- inhibition ([3]; cisplatin combo, at 0.5 µM): -24.5%
- inhibition ([3]; cisplatin combo, at 5 µM): -45%
- inhibition ([3]; measured here: 5 uM single agent, at 5 µM): -10.3%
- inhibition ([4]; at 0.5 µM): -36.4% (inactive)
- inhibition [4, 16]: -28.3%
- inhibition [4, 19]: -81.6%
- inhibition [4, 20]: 18.3%
- inhibition ([5]; at 0.5 µM): -40.2% (inactive)
- inhibition ([5]; measured here: with BGB IC20, at 0.5 µM): -39.8%
- inhibition ([5]; measured here: with BGB IC20, at 5 µM): 1.8%
- inhibition ([5]; measured here: with cisplatin IC20, at 0.5 µM): -59.9%
- inhibition ([5]; measured here: with cisplatin IC20, at 5 µM): 17.5%
- inhibition ([5]; single agent, at 5 µM): 16.9%
- inhibition ([6]; at 0.5 µM): -58.5% (inactive)
- inhibition ([6]; measured here: combination with BGB at IC20, at 0.5 µM): -35.3%
- inhibition ([6]; measured here: combination with cisplatin at IC20, at 0.5 µM): -37.3%
- inhibition ([7]; at 0.5 µM): -10% (inactive)
- inhibition ([7]; measured here: combo with BGB at IC20, at 0.5 µM): -14%
- inhibition ([7]; measured here: combo with cisplatin at IC20, at 0.5 µM): -4.48%
- inhibition ([8]; at 0.5 µM): -15.3% (inactive)
- inhibition ([8]; measured here: inhibition with BGB combination, at 0.05 µM): -31.9%
- inhibition ([8]; measured here: inhibition with cisplatin combination, at 0.05 µM): -16.9%
- inhibition ([9]; at 0.5 µM): -14.3% (inactive)
- inhibition [9, 19]: -16.1%
- inhibition [9, 20]: 41.6%
- inhibition ([10]; at 0.5 µM): -11.1% (inactive)
- inhibition ([10]; measured here: BGB combination, at 0.5 µM): -14.1%
- inhibition ([10]; measured here: BGB combination, at 5 µM): 27.2%
- inhibition ([10]; measured here: cisplatin combination, at 0.5 µM): -11.6%
- inhibition ([10]; measured here: cisplatin combination, at 5 µM): 22.8%
- inhibition ([11]; BGB combination, concentration series, at 5 µM): 43.9%
- inhibition ([11]; at 0.5 µM): -16.7% (inactive)
- inhibition ([11]; cisplatin combination, concentration series, at 5 µM): 32.9%
- inhibition ([12]; at 0.5 µM): -3.03% (inactive)
- inhibition ([12]; measured here: combo with BGB IC20, at 0.5 µM): 2.13%
- inhibition ([12]; measured here: combo with cisplatin IC20, at 0.5 µM): -6.48%
- inhibition ([13]; at 0.5 µM): -10.1% (inactive)
- inhibition ([13]; cisplatin combination, at 0.5 µM): -5.92%
- inhibition ([13]; cisplatin combination, at 5 µM): 41.9%
- inhibition ([13]; measured here: BGB IC40 combination 0.05 uM, at 0.05 µM): -23.7%
- inhibition ([13]; single agent, at 5 µM): 42.7%
- inhibition ([14]; at 0.5 µM): -14% (inactive)
- inhibition ([14]; cisplatin combo, at 5 µM): 35.3%
- inhibition ([14]; measured here: BGB IC40 combination, at 0.05 µM): -32.1%
- inhibition [14, 19]: -17.3%
- inhibition ([14]; single agent, at 5 µM): 35%
- inhibition ([15]; at 0.5 µM): -29.6% (inactive)
- inhibition [15, 17]: -34%
- inhibition [15, 18]: -27.5%
- inhibition ([15]; single agent, at 0.05 µM): -43.4%
- inhibition ([15]; single agent, at 5 µM): 26.5%
